# Screening results from PubChem.
# Shown are actives, neighbours in structure and some others; about 12% of the full set was active somewhere.
# PI5P4Ka inh: inhibitors of human PI5P4K alpha | P48426 | PI5P4Kalpha enzyme, ADP-Glo luminescence, 60 min; hits give low values | max response, % | 1.2% of 330,000 active; active means max response of -50% or lower; inconclusive means between -30% and -50%; inactive means -30% or higher; further: value at the top dose of about 77 µM; on the % scale 0 is the no-effect control and ±100 the full control effect
#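 ADP-Glo luminescence end-point read after a 60 min room-temperature kinase reaction of PI5P4Kalpha plus substrate, initiated with ATP at 5 microM final. Buffer: 0.038 M HEPES pH 7.4, EGTA, 0.1% CHAPS, 5% DMSO.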
# HP1b binding inh: blocks HP1-beta chromodomain binding to methylated histone tails; 0.56% of 390,000 active; AID 540317; P83916; Potency, µM (highest dose often 114 µM), for the others: at the top dose activity change, negative = inhibition, most hits filed as inhibitors; AlphaScreen HP1-beta / biotin-H3K9me3 peptide binding; further: potency means the concentration at half of the fitted maximal effect; nearly all actives have a fitted effect of over 70% in size
# Target sequence (P83916 whole entry, looked up): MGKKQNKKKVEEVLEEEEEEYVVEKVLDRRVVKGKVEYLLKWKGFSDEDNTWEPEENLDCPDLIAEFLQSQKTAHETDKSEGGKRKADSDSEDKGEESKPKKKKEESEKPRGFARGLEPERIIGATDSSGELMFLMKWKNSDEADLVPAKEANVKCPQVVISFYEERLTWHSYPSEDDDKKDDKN
#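 AlphaScreen: HP1-beta (50 nM) preformed 30 min with biotin-H3(1-18)K9me3 peptide (50 nM) in PBS pH 7.4, 0.01% Tween-20. Compound added for 30 min at RT, then streptavidin donor/nickel chelate acceptor beads (10 ug/mL) for 30 min.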
# JMJD2A Tudor inh: blocks the human JMJD2A Tudor domain; O75164; AlphaScreen JMJD2A-Tudor / H3K4me3 peptide binding; Potency, µM (titrated, usually from 114 µM), without a hit: at the top dose activity change, negative = inhibition, hits mostly inhibitors; 4.4% of 390,000 active; further: potency means the concentration at half of the fitted maximal effect; on the % scale 0 is the no-effect control and ±100 the full control effect; nearly all actives have a fitted effect of over 50% in size
# G9a block: blocks human histone lysine methyltransferase G9a; Q96KQ7; G9a H3K9 monomethylation, AlphaScreen, 2 h; Potency, µM (highest dose often 102 µM), for inactives: at the highest dose activity, negative = inhibition, most hits filed as inhibitors; 8.8% of 350,000 active; further: potency means the concentration at half of the fitted maximal effect; on the % scale 0 is the no-effect control and ±100 the full control effect; nearly all actives have a fitted effect of over 75% in size
#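 Methyltransferase reactions run at room temperature for 2 h (20 nM enzyme, 500 nM biotin-H3K9 peptide, 20 uM SAM) after a 15 min compound preincubation; product detected by AlphaScreen beads and anti-H3K9me1 antibody.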
# PLK1 PBD block: inhibitors of human PLK1 polo-box domain binding. P53350. Plk1 PBD binding of FITC phosphopeptide, fluorescence polarization. Potency, µM, without a hit: max response, negative = inhibition, actives largely listed as inhibitors. 2.8% of 360,000 active. AID 720504; further: potency means the concentration at half of the fitted maximal effect; series mostly up to about 57 µM; on the % scale 0 is the no-effect control and ±100 the full control effect; nearly all actives have a fitted effect of over 65% in size
# Target sequence (P53350 whole entry, looked up, the tested form may be a part): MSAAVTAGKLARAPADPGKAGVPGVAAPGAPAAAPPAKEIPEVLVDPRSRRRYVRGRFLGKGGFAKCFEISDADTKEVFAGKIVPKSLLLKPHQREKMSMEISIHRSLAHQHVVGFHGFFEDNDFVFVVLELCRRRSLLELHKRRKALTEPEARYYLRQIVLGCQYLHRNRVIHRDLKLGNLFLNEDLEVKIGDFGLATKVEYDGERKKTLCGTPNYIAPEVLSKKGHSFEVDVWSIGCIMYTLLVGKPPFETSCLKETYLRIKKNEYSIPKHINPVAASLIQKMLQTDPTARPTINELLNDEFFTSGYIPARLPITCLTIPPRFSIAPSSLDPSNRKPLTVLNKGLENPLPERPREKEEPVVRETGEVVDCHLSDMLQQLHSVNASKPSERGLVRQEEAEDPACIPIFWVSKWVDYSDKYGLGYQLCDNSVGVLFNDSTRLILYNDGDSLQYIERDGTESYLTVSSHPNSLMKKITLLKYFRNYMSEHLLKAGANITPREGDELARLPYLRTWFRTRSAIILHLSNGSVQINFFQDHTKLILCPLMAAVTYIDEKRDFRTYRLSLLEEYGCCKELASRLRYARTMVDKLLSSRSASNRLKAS
# BAZ2B block: blocks human BAZ2B | AlphaScreen BAZ2B-H3K14Ac peptide displacement | Potency, µM (highest dose often 114 µM), for inactives: top-dose activity change, negative = inhibition, hits mostly inhibitors | 4.4% of 360,000 active; further: potency means the concentration at half of the fitted maximal effect; on the % scale 0 is the no-effect control and ±100 the full control effect; nearly all actives have a fitted effect of over 60% in size
#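 BAZ2B (50 nM) with biotin-H3(5-23)K14Ac peptide (50 nM) in PBS pH 7.4, 0.01% Tween-20, preformed 30 min, then compound 30 min at room temperature; top concentration 110uM. AlphaScreen streptavidin donor/nickel chelate acceptor beads (10 ug/mL final), 20 min dark, signal read.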
# An asterisk follows results filed as active; u = inconclusive; x = no result given; [ ] = another dose, or the depositor's remark. Unless noted, the call rests on the fitted dose curve; in most records, active means well fitted curve in the direction sought with a large enough effect; inconclusive means small, poorly fitted or top-dose-only effect, or another doubt; inactive means no such curve, though single readings can be large; an effect the other way counts as inactive or inconclusive.
SMILES,PI5P4Ka inh,HP1b binding inh,JMJD2A Tudor inh,G9a block,PLK1 PBD block,BAZ2B block
S=C(NCC1CCCO1)N1CCN(c2nc(-c3ccccc3)cs2)CC1 (configuration not stated),-9.2,-1.2%,u,50.1µM*,-10.2%,u
COc1ccccc1NS(=O)(=O)c1cc(NC(=O)Nc2ccccc2)ccc1N1CCCCC1,-12.5,u,-31.1%,10µM*,u,-9.5%
Cn1nc(-c2ccccc2)c(C(=O)NC(C(=O)O)c2ccccc2)c1Cl (configuration not stated),2.6,23.3%,-11.9%,x,-17.9%,50.1µM*
O=[S+]1([O-])N=C(Oc2cccnc2)c2ccccc21,x,x,2.1%,x,x,x
Cc1cs/c(=N\N=C2CCCCC2)n1Cc1ccco1,1.9,u,u,u,-3.9%,44.7µM*
CC(C)(C)n1cnc2cc(NC(=O)c3cccs3)ccc21,-7.3,38.4%,-13.7%,39.8µM*,-4.7%,-19.7%
O=C1Nc2ccc(S(=O)(=O)Nc3ccccc3O)c3cccc1c23,x,19.1%,-22.3%,12.6µM*,x,-26.1%
S=C(NC1CCCC1)N1CCOCC1,5.1,44.5%,-9.1%,-1.5%,-14.0%,-13.0%
COc1ccccc1OCCCCNC(C)(C)C,x,7.5%,-11.0%,3.6%[59 µM],-2.6%,x
Cc1ccc(S(=O)(=O)Nc2ccc(-n3cnnn3)cc2)c(C)c1,-1.7,31.2%,3.2%,-6.6%[2.33 µM],1.2%,5.5%
COc1ccc(/C(C)=N/N2CCCCC2)c(O)c1,-7.9,40.1%,13.8%,8.2%,-0.4%,2.3%
Cc1ccc(NCCNc2ccc(C)cc2)cc1,x,-41.1%,22.4µM*,u,1.5%,x
O=C(c1ccccc1)c1c(O)cc(-c2ccccc2)oc1=O,5.0,u,u,u,-13.1%,56.2µM*
N#C/C(=C\c1cccs1)C(=O)NCc1cccnc1,0.3,43.9%,-1.7%,15.6%,-7.0%,-3.3%
O=C(N/N=C/c1cccc(O)c1)c1cc(C2CC2)nc2ccccc12,2.3,31.7%,-10.0%,7.4%,-0.1%,-15.3%
CN(C)S(=O)(=O)c1cc(NC(=O)COC(=O)/C=C/c2ccco2)ccc1Cl,-71.5*,u,56.2µM*,u,-27.3%,u
CCOCCCNCc1ccc(OC)cc1,x,-29.6%,3.98µM*,-21.1%[12.7 µM],-10.0%,u
O=C(CCC1N=C2c3ccccc3N=C(SCc3ccccc3Cl)N2C1=O)NCCc1ccccc1 (configuration not stated),x,76.6%,-4.1%,u,x,23.9%
S=c1[nH]c2ncccc2o1,x,-0.7%,-12.3%,u,-15.8%,u
CCN1CCN(Cc2ccc(NC(=O)c3cc(NC(=O)c4cc(-c5ccc(OC)cc5)n[nH]4)cc(OC)c3)cc2C(F)(F)F)CC1,-66.7*,-15.8%,u,u,-3.7%,u
Cc1cccnc1NC(=O)CN1C(=O)COc2ccc(Cl)cc21,2.2,46.4%,0.3%,20.6%,4.0%,56.2µM*
O=P(O)(O)CP(=O)(O)O,x,x,x,7.08µM*,x,50.1µM*
COC(=O)C[C@@H]1CC[C@H](NS(=O)(=O)c2ccccc2F)[C@@H](CO)O1,10.5,x,x,x,-4.7%,x
COC(=O)c1ccccc1NC(=O)NCc1ccc2c(c1)CCN2C(=O)c1ccccc1,x,9.3%[57 µM],-31.6%,-4.5%[59 µM],x,-19.3%
CC(C)Oc1ccc(CNC(=O)c2ccc(NC(=O)c3nsc4ccccc34)cc2)cc1,x,31.5%[57 µM],15.6%,7.3%[59 µM],x,12.5%
SMILES,PI5P4Ka inh,HP1b binding inh,JMJD2A Tudor inh,G9a block,PLK1 PBD block,BAZ2B block
Cc1c(N=C2NC(=O)/C(=C/c3ccc(O)cc3)S2)c(=O)n(-c2ccccc2)n1C,-17.4,24.2%,-11.3%,-1.5%[59 µM],5.1%,0.8%
CCN1CCN(CC(=O)Nc2c(OC)cccc2OC)CC1,8.1,44.7µM*,5.01µM*,39.8µM*,1.5%,17.8µM*
O=C(Nc1cccc2cccnc12)c1cccc([N+](=O)[O-])c1,1.0,25.0%,-11.5%,79.4µM*,-6.0%,-32.4%
CC(C)=CCC/C(C)=C/CNC(=O)C[C@H]1C[C@H](C(=O)N2CCOCC2)[C@@]2(C)c3[nH]c4cc(-c5ccco5)ccc4c3CCN2C1=O,19.8,u,39.8µM*,x,-4.1%,x
CCc1nc2ccc(C(=O)NCc3ccccc3C)cc2nc1CC,x,18.3%,-8.3%,7.9%[59 µM],x,1.1%
O=C(C1=C[C@@H]2[C@H]3C(=O)N(c4ccccc4)C(=O)[C@H]3[C@@H](C(=O)c3ccc(Cl)cc3)N2C=C1)c1ccccc1,x,x,x,11.2µM*,x,u
CCc1ccc(-n2c(C)nc3cc(C(=O)NCCc4ccccc4)ccc32)cc1,x,28.7%,-28.4%,u,x,-15.0%
CCN1CCCc2cc(CN(CCN3CCOCC3)C(=S)Nc3ccccc3OC)ccc21,-3.5,-37.8%[57 µM],39.8µM*,25.1µM*,-18.1%,39.8µM*
O=C(NCCc1ccccc1)c1ccc2c(c1)OCCO2,-9.7,41.9%,-10.9%,x,-7.7%,2.7%
CCCN1C(=O)SC(CC(=O)Nc2ccc(C)cc2)C1=O (configuration not stated),2.1,47.9%,-3.1%,-5.9%[59 µM],-14.1%,-1.1%
CC1CCN(S(=O)(=O)c2ccc3c(ccn3CC(=O)NCc3ccc(N(C)C)cc3)c2)CC1,x,15.4%,u,-18.3%[59 µM],x,u
Cc1ccc(S(=O)(=O)Oc2ccc3c(c2)O/C(=C\c2cccnc2)C3=O)cc1,x,14.1%,u,0.5%,-7.7%,2.2%
COc1ccc(OCC(=O)OC2CCN(C)CC2)cc1,7.8,47.8%,-2.5%,u,0.6%,u
CCSc1nc2c(c(=O)[nH]c(=O)n2C)n1C/C=C(/C)Cl,6.0,14.7%,-1.9%,u,-8.9%,-4.7%
O=C(CCc1ccc(S(=O)(=O)NC2CCCCC2)cc1)NCc1ccc(Cl)cc1,-4.2,28.8%,-1.0%,24.7%[2.33 µM],-5.3%,8.2%
O=C(NNc1ccccc1[N+](=O)[O-])Nc1ccc(F)cc1,4.5,7.3%,-16.7%,3.55µM*,-23.1%,-32.7%
CN(C)Cc1c[nH]c2nc[nH]c(=O)c12,-1.2,14.8%[57 µM],-20.7%,x,-8.6%,x
CCN(CC)c1ccc(/C=C(\C#N)c2nc(-c3cccs3)c(NC(C)=O)s2)cc1,x,x,x,10µM*,x,20µM*
O=C(NCc1ccc2[nH]c3c(c2c1)CCCC3)c1ccc(S(=O)(=O)N2CCOCC2)cc1,1.9,-6.8%,-35.2%,39.8µM*,-9.9%,u
O=C(c1cc(-c2cccc(O)c2)on1)N1CCN(C(c2ccccc2)c2ccccc2)CC1,4.5,9.0%,u,44.7µM*,5.7%,-7.5%
Cc1cccnc1NC(=O)CSc1ncnc2sc(C)c(C)c12,u,-64.6%,u,50.1µM*,-17.6%,u
O=C(N/N=C/c1c(O)ccc2ccccc12)C(=O)N1CCCC1,-11.3,x,x,x,10.7%,x
